28 compounds from PubChem BioAssay (Tox21) can be followed below.

Experiment [1] is described as follows: A CellTox Green Cytotoxicity Assay to monitor cytotoxicity in HEK293 cells - 32 hour (AID 1224881). Note: nearly all actives have a fitted effect of over 40% in size. Note: potency is the fitted concentration of half-maximal effect. A digest of the protocol:
(§1)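 HEK293 cells premixed with CellTox Green dye were seeded at 600 cells/well and left 5 h at 37 C/5% CO2 before pin transfer of 23 nL compound in DMSO. Fluorescence from dye bound to dead-cell DNA was read during 40 h treatment.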

Experiment [2] is described as follows: A CellTox Green Cytotoxicity Assay to monitor cytotoxicity in HepG2 cells - 32 hour (AID 1224883). Note: nearly all actives have a fitted effect of over 50% in size. Note: potency is the fitted concentration of half-maximal effect. A digest of the protocol:
(§2)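 HepG2 cells were seeded together with the CellTox Green dye at 600 cells/well, left 5 h at 37 C/5% CO2, then given compounds in DMSO. Fluorescence from dye bound to dead-cell DNA was read repeatedly over 40 h of treatment at 37 C.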

Experiment [3] can be described thus: A CellTox Green Cytotoxicity Assay to monitor cytotoxicity in HEK293 cells - 8 hour (AID 1224884). Note: nearly all actives have a fitted effect of over 35% in size. Note: potency is the fitted concentration of half-maximal effect. A digest of the protocol:
as §1

Experiment [4] is described as follows: qHTS RealTime-Glo MT Cell Viability Assay in HepG2 cells - 16 hour (AID 1224885). Note: nearly all actives have a fitted effect of over 50% in size. Note: potency is the fitted concentration of half-maximal effect. A digest of the protocol: (§3)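 Cells + NanoLuc/prosubstrate dispensed (600 cells/well) → 5 h at 37 C/5% CO2 → compounds in DMSO transferred → 40 h incubation at 37 C, luminescence read at 0, 8, 16, 24, 32, 40 h.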
For orientation: qHTS replaces the single test concentration by a dilution series.

The nature of experiment [5]: qHTS RealTime-Glo MT Cell Viability Assay in HEK293 cells - 24 hour (AID 1224886). Note: nearly all actives have a fitted effect of over 50% in size. Note: potency is the fitted concentration of half-maximal effect. A digest of the protocol: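 Tox21 10K qHTS, HEK293, 600 cells/well, RealTime-Glo reagent co-dispensed with cells; 5 h preincubation, compound by pintool, 37 C, luminescence at 0–40 h.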
The nature of experiment [6]: qHTS RealTime-Glo MT Cell Viability Assay in HEK293 cells - 8 hour (AID 1224887). Note: nearly all actives have a fitted effect of over 50% in size. Note: potency is the fitted concentration of half-maximal effect. The gist of the method: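 HEK293 cells mixed with RealTime-Glo reagents (NanoLuc plus cell-permeant prosubstrate) at 600 cells/well, preincubated 5 h at 37 C/5% CO2, then given 23 nL compound in DMSO. Nonlytic luminescence from viable cells was read at 0, 8, 16, 24, 32 and 40 h.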
Experiment [7] can be described thus: A CellTox Green Cytotoxicity Assay to monitor cytotoxicity in HEK293 cells - 16 hour (AID 1224888). Note: nearly all actives have a fitted effect of over 35% in size. A digest of the protocol:
as §1

Experiment [8] in a line: qHTS RealTime-Glo MT Cell Viability Assay in HepG2 cells - 0 hour (AID 1224889). Note: nearly all actives have a fitted effect of over 50% in size. Note: potency is the fitted concentration of half-maximal effect. The gist of the method:
as §3

A short description of experiment [9]: A CellTox Green Cytotoxicity Assay to monitor cytotoxicity in HepG2 cells - 8 hour (AID 1224890). Note: nearly all actives have a fitted effect of over 45% in size. Note: potency is the fitted concentration of half-maximal effect. A digest of the protocol: as §2
A short description of experiment [10]: A CellTox Green Cytotoxicity Assay to monitor cytotoxicity in HepG2 cells - 0 hour (AID 1224882). Note: nearly all actives have a fitted effect of over 35% in size. Note: potency is the fitted concentration of half-maximal effect. A digest of the protocol: as §2

A number with no mark means an inactive call. Inconclusive results are not listed. Activity calls are given as the source filed them. Calls come from the whole dose curve; as a rule, active = well fitted curve in the direction sought with a large enough effect in the repeat runs; inconclusive = weak or mixed curves; inactive = no such curve, though single readings can be large; an effect the other way counts as inactive or inconclusive.

Regarding `OC1(c2ccccc2)CCNCC1`, the Potency entry in experiment [1], in experiment [2], in experiment [3], in experiment [4], in [5] and in [6] was “inactive” each time. The Potency result in experiment [7], in [8] and in [9] was “inactive” in each case.

With `CC(CN(C)C)C(C)(O)Cc1ccc(Cl)cc1` (stereo not given), the Potency entry in [1], in [2], in experiment [3], in experiment [4], in [5] and in [6] was “inactive” in each case. Also, the Potency entry in experiment [7] and in [8] was “inactive” each time.

Consider `NNC(=O)CP(=O)(c1ccccc1)c1ccccc1`, for which the Potency result in [1], in experiment [2], in experiment [3], in [4], in experiment [5] and in experiment [6] was “inactive” in each case. Further, the Potency entry in [7] and in [9] was “inactive” in each case.

Consider `c1ccc2sc(SN(C3CCCCC3)C3CCCCC3)nc2c1`, for which the Potency result in experiment [1], in experiment [2], in [3], in experiment [4], in experiment [5] and in [6] was “inactive” in each case. The Potency entry in experiment [7], in experiment [8] and in experiment [9] was “inactive” in each case.

Turning to `CC(C)=CC(=O)C=C(C)C`, the Potency entry in experiment [1], in experiment [2], in experiment [3], in experiment [4], in experiment [5] and in experiment [6] was “inactive” in each case. Further, the Potency result in experiment [7], in experiment [8] and in [9] was “inactive” in each case.

Take `CCOC(=O)c1ccc(I)cc1`: in [1], the Potency is 35 µM (active). Moreover, the Potency result in experiment [2], in [3], in experiment [4], in experiment [8] and in [9] was “inactive” each time.

For the compound `CC1(CN2CCC(n3c(=O)[nH]c4ccccc43)CC2)OCc2ccccc2-n2cccc21` (stereo not given), the Potency result in [10], in experiment [3], in experiment [7], in experiment [8] and in [9] was “inactive” in each case. The Potency in experiment [5] is 19 µM (active).

As for `CCC(C)COC(=O)CC(C)C` (stereo not given), the Potency entry in experiment [1], in [4], in experiment [5], in experiment [6], in experiment [7] and in experiment [8] was “inactive” each time. The Potency entry in [9] was “inactive”. Further, the Potency in [2] is 54.9 µM (active).

As for `O=C1c2ccccc2C(=O)N1CCc1noc(-c2ccc(CN3CCCCCC3)s2)n1`, the Potency in experiment [10] was 35.7 µM (active); in experiment [2], 35.7 µM (active); in experiment [3] it was 35.7 µM (active); in experiment [5], 35.7 µM (active); in experiment [6], 35.7 µM (active); in experiment [9], 31.8 µM (active).

On to `CN1C(=O)c2ccccc2C1=O`, for which the Potency result in experiment [1], in experiment [3], in experiment [4], in experiment [6], in [7] and in experiment [8] was “inactive” throughout. The Potency result in [9] is “inactive”.

For `C=CC(=O)OCC1CC2CC1C1CCC(COC(=O)C=C)C21` (stereo not given), the Potency was 49 µM (active) in experiment [1] and 43.6 µM (active) in [2]. For the same compound, the Potency entry in [3], in experiment [6], in [7], in experiment [8] and in experiment [9] was “inactive” in each case.

For the compound `O=C(Nc1cccc2c(=O)cc(-c3nn[nH]n3)oc12)c1ccc(OCCCCc2ccccc2)cc1`, the Potency entry in [1], in experiment [3], in experiment [4], in [5] and in [7] was “inactive” each time. Also, in experiment [9], the Potency is 21.3 µM (active).

As to `COc1cc(N)c(Cl)cc1C(=O)NC1CCN(CCCOc2ccc(F)cc2)CC1OC` (stereo not given), the Potency entry in [1], in experiment [3], in experiment [4], in experiment [7] and in [9] was “inactive” each time. In addition, the Potency in [5] and in experiment [6] was 3.01 µM (active) in each case.

As for `CC=C(Cl)Cl`, the Potency result in experiment [10], in experiment [2], in experiment [3], in experiment [4], in experiment [5] and in [8] was “inactive” in each case. Further, the Potency entry in experiment [9] is “inactive”.

As to `CC(=O)Nc1ccc(C)cc1C`, the Potency result in experiment [10], in experiment [2], in experiment [3], in experiment [4], in [5] and in experiment [6] was “inactive” each time. In addition, the Potency result in [7], in experiment [8] and in experiment [9] was “inactive” throughout.

Regarding `CCCCC(CC)COP(=O)(O)O` (stereo not given), the Potency result in [10], in experiment [2], in [3], in experiment [4], in experiment [6] and in experiment [8] was “inactive” throughout. Moreover, in experiment [9], the Potency entry is “inactive”.

For the compound `CCCCCCCCN`, the Potency entry in experiment [2], in [3], in experiment [4], in [5], in experiment [6] and in [7] was “inactive” in each case. The Potency entry in experiment [8] and in experiment [9] was “inactive” in each case.

As to `Cc1cc2c(OCC(CNC(C)(C)C)OC(=O)c3ccccc3)cccc2[nH]1` (stereo not given), the Potency entry in experiment [3], in experiment [4], in experiment [6], in experiment [7], in experiment [8] and in experiment [9] was “inactive” in each case.

Take `O=C=Nc1cccc(C(F)(F)F)c1`: the Potency result in experiment [10], in [2], in experiment [3], in experiment [4], in experiment [6] and in experiment [8] was “inactive” throughout. For the same compound, the Potency entry in experiment [9] is “inactive”.

`Cc1cc(O)c(C)c(C)c1O`: the Potency entry in experiment [10], in [2], in [3], in [4], in experiment [7] and in experiment [8] was “inactive” in each case. The Potency result in experiment [9] was “inactive”.

As to `CC(C)(C)CC(=O)OCC(=O)[C@@]1(O)CC[C@H]2[C@@H]3CCC4=CC(=O)C=C[C@]4(C)[C@H]3[C@@H](O)C[C@@]21C`, the Potency entry in [10], in [2], in experiment [3], in [4], in [7] and in experiment [9] was “inactive” throughout. The results for the Potency in experiment [5] and in experiment [8] were 21.3 µM (active) and 1.34 µM (active), respectively.

Take `COc1ncnc(NS(=O)(=O)c2ccc(N)cc2)c1OC`: the Potency result in experiment [1], in [3], in experiment [4], in [5], in [7] and in [8] was “inactive” each time.

On to `CC(C)c1nc(CN(C)C(=O)N[C@H](C(=O)N[C@@H](Cc2ccccc2)C[C@H](O)[C@H](Cc2ccccc2)NC(=O)OCc2cncs2)C(C)C)cs1`, for which the Potency result in experiment [3], in [4], in experiment [7], in [8] and in experiment [9] was “inactive” in each case. Moreover, the Potency in [5] was 21.3 µM (active).

Turning to `c1csc(SSc2cccs2)c1`, the Potency result in experiment [3], in experiment [7], in [8] and in experiment [9] was “inactive” in each case.

On to `CN1C[C@H](C(=O)N[C@]2(C)O[C@@]3(O)[C@@H]4CCCN4C(=O)[C@H](Cc4ccccc4)N3C2=O)C[C@@H]2c3cccc4[nH]cc(c34)C[C@H]21`, for which the Potency entry in experiment [10], in experiment [3], in [7], in experiment [8] and in experiment [9] was “inactive” in each case. The figures for the Potency in experiment [5] and in [6] were 21.3 µM (active) and 23.9 µM (active), respectively.

On to `Nc1ccc(N=Nc2ccccc2)c(N)c1`, for which the Potency entry in experiment [1], in [2], in experiment [3], in [7], in [8] and in [9] was “inactive” throughout. In addition, the Potency in [5] is 42.7 µM (active).

With `Cc1cc(O)ccc1O`, the Potency result in experiment [10], in experiment [2], in [3], in experiment [4], in experiment [8] and in experiment [9] was “inactive” each time.

On to `CC(=O)NC1(c2cccc(F)c2)CCN(CC[C@@]2(c3ccc(Cl)c(Cl)c3)CN(c3ccccc3)C(=O)CO2)CC1`, for which the Potency entry in [10], in [3], in experiment [7], in [8] and in experiment [9] was “inactive” in each case. The Potency is 43.8 µM (active) in experiment [2], 43.8 µM (active) in [4], 17.4 µM (active) in experiment [5] and 31 µM (active) in experiment [6].
